Cav3 T inh: inhibitors of human Cav3.2 T-type calcium channel | O95180 | Cav3.2-expressing cells, Fluo-4 calcium fluorescence FDSS; hits give low values | 4% of 100,000 active | B-score at 10 µM;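 active = single-dose well whose peak fluorescence ratio is a statistical outlier from its plate by either plate-standardised score or position-corrected B-score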
CYP2C19 act: cytochrome P450 2C19 (human) activation; activation factor at 5 µM; recombinant CYP2C19, luciferin-H EGE luminescence; hits give high values; 0 = fully inhibited enzyme, 1 = untreated enzyme; AID 1025; 96,000 tested, under 10 active; P33261;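 active = activation factor of at least 2 at 5 µM in the primary screen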;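 note: 0 = wells with 2.5 mM tranylcypromine and 1 = vehicle-only wells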
CYP2C19 inhib: inhibitors of human CYP2C19 | P33261 | 21% of 96,000 active | CYP2C19 Supersomes, luciferin-H EGE luminescence, 30 min | AID 778 | inhibition, % at 5 µM;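 active = CYP2C19 inhibition above a set limit at 5 µM in the primary screen, cut at about 50% in these data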;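 note: plate controls were negative control wells for no effect and 2.5 mM tranylcypromine positive control for full effect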
CYP2C9 inh: human CYP2C9 inhibition; P11712; 20% of 96,000 active; inhibition, % at 5 µM; CYP2C9 Supersomes, luciferin-H conversion, luminescence;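 active = blocking of liver enzyme CYP2C9 beyond about 50% at 5 µM, limit read from the data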
CYP2C9 act: CYP2C9 (human) activation. activation factor at 5 µM. recombinant CYP2C9, luciferin-H conversion, luminescence; hits give high values; factor 1 = untreated enzyme, 0 = blocked. P11712. 1.4% of 96,000 active;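 active = activation factor of 2 or more for CYP2C9 at a 5 µM dose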;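 note: 0 = sulfaphenazole-blocked wells and 1 = vehicle-only wells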
* hit, by the source's call. This is a sample that favours compounds with a hit; in the whole collection about 27% have one here.

How did COc1cc(/C=C2\Oc3cc(O)ccc3C2=O)ccc1O do in these assays?
Cav3 T inh: -2.68

What do the screens show for `O=c1c2ccccc2nc2n1C(CSCc1ccc(Cl)cc1Cl)CS2` (stereo not drawn)?
Cav3 T inh: -1.27; CYP2C19 act: 0.4; CYP2C19 inhib: 63.8*; CYP2C9 inh: 21.5; CYP2C9 act: 0.8

How did O=C(c1cc2ccccc2o1)N1CCCCCC1 do in these assays?
Cav3 T inh: -0.634

What do the screens show for `COc1cc(C)c(Cl)cc1S(=O)(=O)n1cnc(C)c1`?
Cav3 T inh: -0.676; CYP2C19 act: 0; CYP2C19 inhib: 97.0*; CYP2C9 inh: -104.9; CYP2C9 act: 2*

What do the screens show for `Cn1cnnc1SCc1ccc(C(=O)n2ncc(C#N)c2N)cc1`?
Cav3 T inh: 0.366; CYP2C19 act: 1; CYP2C19 inhib: -2.8; CYP2C9 inh: -4.9; CYP2C9 act: 1

How did Cc1cc(C)n(-c2nc(-n3nc(C)cc3C)c3c4c(sc3n2)COC(C)(C)C4)n1 do in these assays?
CYP2C19 act: 0.3; CYP2C19 inhib: 72.4*; CYP2C9 inh: 38.3; CYP2C9 act: 0.6

How did O=C(O)[C@H]1CCCC[C@H]1C(=O)NCCc1ccccc1 do in these assays?
Cav3 T inh: -0.271; CYP2C19 act: 1; CYP2C19 inhib: -0.9; CYP2C9 inh: 4.4; CYP2C9 act: 1

Results for Cc1cc(N2CCC(C(N)=O)CC2)nc(-c2ccccc2)n1 ?
Cav3 T inh: 1.2; CYP2C19 act: 1.1; CYP2C19 inhib: -6.0; CYP2C9 inh: 53.2*; CYP2C9 act: 0.5

How did CCOC(=O)Nc1cc(C)ccc1OC do in these assays?
Cav3 T inh: -1.14; CYP2C19 act: 1; CYP2C19 inhib: -4.5; CYP2C9 inh: -30.5; CYP2C9 act: 1.3

What do the screens show for `N=c1n(CCN2CCOCC2)c2ccccc2n1CC(O)COc1ccccc1` (stereo not drawn)?
Cav3 T inh: -0.601; CYP2C19 act: 1.1; CYP2C19 inhib: -10.7; CYP2C9 inh: -10.1; CYP2C9 act: 1.1

What do the screens show for `CCOC(=O)N1CCC(N2Cc3cccc(C(=O)NCc4ccc(C)cc4)c3C2=O)CC1`?
Cav3 T inh: 1.37; CYP2C19 act: 0.8; CYP2C19 inhib: 24.7; CYP2C9 inh: 70.1*; CYP2C9 act: 0.3

What do the screens show for `O=C(NCc1cccs1)C(Cc1ccccc1)n1cccc1` (stereo not drawn)?
Cav3 T inh: -0.557; CYP2C19 act: 0.4; CYP2C19 inhib: 63.8*; CYP2C9 inh: 56.8*; CYP2C9 act: 0.4

How did COc1ccc(-c2n[nH]c(=S)n2CC(C)C)cc1 do in these assays?
Cav3 T inh: 0.0197; CYP2C19 act: 0.2; CYP2C19 inhib: 78.5*; CYP2C9 inh: 56.1*; CYP2C9 act: 0.4

Results for CCOC(=O)C1=C(C)NC(SCC(=O)Nc2nc(C)cs2)=C(C#N)C1c1cccs1 (stereo not drawn) ?
Cav3 T inh: -6.95*; CYP2C19 act: 0.1; CYP2C19 inhib: 85.1*; CYP2C9 inh: 95.8*; CYP2C9 act: 0

What do the screens show for `CN1/C(=C\C(=O)CN2C(=O)NC3(CCCCCC3)C2=O)C(C)(C)c2ccccc21`?
Cav3 T inh: -4.16*; CYP2C19 act: 0.1; CYP2C19 inhib: 88.5*; CYP2C9 inh: 78.6*; CYP2C9 act: 0.2

What do the screens show for `C=CCn1c(SCC(=O)N2CCOCC2)nc(O)c(Cc2ccccc2)c1=O`?
Cav3 T inh: -0.754; CYP2C19 act: 0.9; CYP2C19 inhib: 10.9; CYP2C9 inh: 8.1; CYP2C9 act: 0.9

Results for CC(C(=O)O)C1SC(=O)NC1=O (stereo not drawn) ?
Cav3 T inh: 0.152; CYP2C19 act: 1.2; CYP2C19 inhib: -15.1; CYP2C9 inh: 0.8; CYP2C9 act: 1

Results for Cc1ccc(-n2nc(C)cc2NC(=O)c2ccc(C)s2)cc1 ?
Cav3 T inh: -0.0398; CYP2C19 act: 0.2; CYP2C19 inhib: 76.3*; CYP2C9 inh: 34.3; CYP2C9 act: 0.7

What do the screens show for `CC(C)(C)c1nn(-c2ccccc2)c2[nH]c(=O)c(CNCc3ccc4c(c3)OCO4)cc12`?
Cav3 T inh: -0.19; CYP2C19 act: 0.9; CYP2C19 inhib: 13.1; CYP2C9 inh: -30.3; CYP2C9 act: 1.3

Results for O=C(c1ccco1)N1CCN(S(=O)(=O)c2ccc(S(=O)(=O)NC3CCCC3)cc2)CC1 ?
Cav3 T inh: -0.0195; CYP2C19 act: 1; CYP2C19 inhib: -4.8; CYP2C9 inh: 14.1; CYP2C9 act: 0.9

Results for Cc1ccc(C(=O)NCC(C)(C)N2CCOCC2)s1 ?
Cav3 T inh: -0.0612; CYP2C19 act: 0.4; CYP2C19 inhib: 55.2*; CYP2C9 inh: 2.0; CYP2C9 act: 1

Results for Cc1cc(C(=O)NCCCn2ccnc2)sc1-c1ccccc1 ?
Cav3 T inh: 0.434; CYP2C19 act: 0; CYP2C19 inhib: 96.7*; CYP2C9 inh: 89.0*; CYP2C9 act: 0.1

What do the screens show for `COc1ccc(CC(=O)Nc2ccc(S(=O)(=O)Nc3nc(C)cc(C)n3)cc2)cc1`?
Cav3 T inh: 0.162; CYP2C19 act: 1.3; CYP2C19 inhib: -26.1; CYP2C9 inh: 6.9; CYP2C9 act: 0.9

Results for CCOC(=O)C1CCN(CC(=O)Nc2c(C(=O)OC)[nH]c3ccccc23)CC1 ?
Cav3 T inh: 2.27; CYP2C19 act: 0.3; CYP2C19 inhib: 72.7*; CYP2C9 inh: -47.2; CYP2C9 act: 1.5

Results for O=C(Nc1ncnc2sc3c(c12)CCCCC3)c1ccccc1 ?
Cav3 T inh: -2.9; CYP2C19 act: 0.5; CYP2C19 inhib: 51.3*; CYP2C9 inh: 16.7; CYP2C9 act: 0.8

Results for O=C(CCCCCCC(=O)Nc1ccccc1)NO ?
Cav3 T inh: 0.125

Results for CC1(OC(=O)CCc2ccccc2)C(=O)C=C2C=C(c3ccc(C#N)cc3)N(C3CCCC3)C=C2C1=O (stereo not drawn) ?
Cav3 T inh: 0.047

How did CCOC(=O)C1=C(N)OC2=C(C(=O)CC(C)(C)C2)C1c1ccoc1 (stereo not drawn) do in these assays?
Cav3 T inh: -0.851; CYP2C19 act: 0.4; CYP2C19 inhib: 64.3*; CYP2C9 inh: 67.4*; CYP2C9 act: 0.3

What do the screens show for `Cn1c(C(=O)Nc2ccc3c(c2)OCO3)cc2sccc21`?
Cav3 T inh: -0.476; CYP2C19 act: 0; CYP2C19 inhib: 95.5*; CYP2C9 inh: 23.4; CYP2C9 act: 0.8

Results for COc1cc(/C=N/c2oc(-c3ccccc3)cc2C#N)ccc1O ?
Cav3 T inh: -0.422; CYP2C19 act: 1.1; CYP2C19 inhib: -9.1; CYP2C9 inh: 8.6; CYP2C9 act: 0.9

How did CCOC(=O)N1CCN(CC(=O)N2c3ccccc3CC2C)CC1 (stereo not drawn) do in these assays?
CYP2C19 act: 1; CYP2C19 inhib: 3.9; CYP2C9 inh: -12.0; CYP2C9 act: 1.1

Results for Cc1nn(Cc2c(F)c(F)c(F)c(F)c2F)c(C)c1NC(=O)c1c(-c2ccccc2)nn(-c2ccccc2)c1C ?
Cav3 T inh: 0.315; CYP2C19 act: 0.7; CYP2C19 inhib: 26.7; CYP2C9 inh: 35.2; CYP2C9 act: 0.6

How did O=C(CN(c1ccc2c(c1)OCCO2)S(=O)(=O)c1ccccc1)NCc1ccco1 do in these assays?
Cav3 T inh: 0.488; CYP2C19 act: 0.3; CYP2C19 inhib: 70.7*; CYP2C9 inh: 61.5*; CYP2C9 act: 0.4

What do the screens show for `CC(O)(CS(=O)(=O)Cc1ccccc1)C(=O)Nc1cccc(C(F)(F)F)c1` (stereo not drawn)?
Cav3 T inh: -2.59; CYP2C19 act: 0.6; CYP2C19 inhib: 42.7; CYP2C9 inh: 5.5; CYP2C9 act: 0.9

Results for O=S(=O)(Nc1ccc(Cc2ccncc2)cc1)c1ccc(Br)cc1 ?
CYP2C19 act: 0; CYP2C19 inhib: 100.2*; CYP2C9 inh: 98.7*; CYP2C9 act: 0

From PubChem
